PubChem BioAssay AID504339 (National Center for Advancing Translational Sciences (NCATS), 2011)
Screen size: about 390,000 compounds; about 17,000 (4.4%) were called active. Not shown: some 8% with an inconclusive outcome. The call rests on the fitted dose curve; in most records, active means well fitted inhibition curve with a large enough effect; inconclusive means small, poorly fitted or top-dose-only effect; inactive means no such curve, though single readings can be large or run the other way. Shown is part of a subset that was picked to be rich in actives. Where a call stands in place of a potency, no number is given.

molecular target: Lysine-specific demethylase 4A (Homo sapiens) (UniProt O75164); experiment: qHTS Assay for Inhibitors of JMJD2A-Tudor Domain; settings: AlphaScreen JMJD2A-Tudor / H3K4me3 peptide binding; series mostly up to 114 µM; further: nearly all actives have a fitted effect of over 50% in size
Sequence (O75164 whole entry, looked up, the tested form may be a part): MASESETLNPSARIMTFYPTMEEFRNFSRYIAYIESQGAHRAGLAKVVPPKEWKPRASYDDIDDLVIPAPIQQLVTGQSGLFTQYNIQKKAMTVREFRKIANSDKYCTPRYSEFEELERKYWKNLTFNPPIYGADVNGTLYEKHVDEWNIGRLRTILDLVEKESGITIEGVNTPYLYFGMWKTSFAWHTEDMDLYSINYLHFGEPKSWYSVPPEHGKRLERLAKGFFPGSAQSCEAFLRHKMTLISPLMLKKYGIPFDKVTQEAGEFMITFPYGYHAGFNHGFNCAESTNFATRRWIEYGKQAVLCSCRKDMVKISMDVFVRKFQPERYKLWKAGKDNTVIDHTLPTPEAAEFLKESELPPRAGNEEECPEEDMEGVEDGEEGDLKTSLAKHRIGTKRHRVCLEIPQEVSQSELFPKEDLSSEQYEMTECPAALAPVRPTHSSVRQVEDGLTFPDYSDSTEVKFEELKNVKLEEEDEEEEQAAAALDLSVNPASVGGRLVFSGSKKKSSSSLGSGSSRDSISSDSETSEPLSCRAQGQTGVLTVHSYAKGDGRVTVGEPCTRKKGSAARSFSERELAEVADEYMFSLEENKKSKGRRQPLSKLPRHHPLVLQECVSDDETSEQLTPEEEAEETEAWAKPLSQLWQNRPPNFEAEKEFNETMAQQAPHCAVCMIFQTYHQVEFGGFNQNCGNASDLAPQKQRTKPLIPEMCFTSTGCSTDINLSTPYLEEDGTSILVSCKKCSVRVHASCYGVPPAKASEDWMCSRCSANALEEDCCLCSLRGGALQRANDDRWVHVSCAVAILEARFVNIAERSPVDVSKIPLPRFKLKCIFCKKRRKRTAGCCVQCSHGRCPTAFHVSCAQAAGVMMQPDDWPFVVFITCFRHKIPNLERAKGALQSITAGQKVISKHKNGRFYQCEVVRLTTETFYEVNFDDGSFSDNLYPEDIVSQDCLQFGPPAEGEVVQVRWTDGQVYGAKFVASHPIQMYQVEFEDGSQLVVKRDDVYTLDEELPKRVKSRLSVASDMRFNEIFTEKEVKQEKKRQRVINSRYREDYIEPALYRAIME
Potency means the concentration at half of the fitted maximal effect.

How did the Potency turn out when `Cc1ccc(C(=O)CSc2nc(-c3ccccc3)nc3c2CCCC3)c(C)c1` was run?
Its Potency is “inactive”.

For `Cc1ccc2cccc(NC(=O)C(C)Oc3ccc(C)c(C)c3)c2n1` (configuration not stated), which Potency is on record?
The Potency was “inactive”.

With `O=C(Nc1nonc1-c1ccc(Cl)cc1)c1ccco1` as the compound, how does the Potency read?
Its Potency is “inactive”.

For `CCOC(=O)c1nc(-c2ccc3c(c2)OCO3)[nH]c1C`, which Potency is on record?
The Potency was “inactive”.

How did the Potency turn out when `Cc1c(Cl)cccc1NC(=O)C1CCCN(c2ncnc3onc(C)c23)C1` (configuration not stated) was run?
The Potency was “inactive”.

For `Cn1nnnc1SCCNCc1ccc(Cl)c(Cl)c1`, which Potency is on record?
The Potency was “inactive”.

For `Cc1cccc(N2CCN(c3ccc(C(=O)O)cc3NC(=O)c3ccccc3F)CC2C)c1` (configuration not stated), which Potency is on record?
The Potency was 56.2 µM (active).

How did the Potency turn out when `Cc1ccc(-n2nc(C)c3c(C)cc(=O)n(CC(=O)Nc4ccc(C(C)C)cc4)c32)cc1` was run?
The Potency was “inactive”.

For `COc1ccccc1-n1cnc2cc(NS(=O)(=O)c3ccccc3)ccc21`, which Potency is on record?
The Potency was “inactive”.

How did the Potency turn out when `O=C(CN1CCN(Cc2ccccc2)CC1)Nc1ccc(F)c(F)c1` was run?
Its Potency is 6.31 µM (active).

`Cc1cccc(-n2ncc(C(=O)N3CCC(C)CC3)c2C2CCN(C(=O)OC(C)(C)C)CC2)c1` was tested. Which Potency did it give?
Its Potency is “inactive”.

How did the Potency turn out when `Cc1cccc(NC(=O)C2CCCN2S(=O)(=O)c2cccc3nsnc23)c1C` (configuration not stated) was run?
The Potency was “inactive”.

Which Potency does the source give for `O=C(CSc1ncc(S(=O)(=O)c2ccc(Br)cc2)c(=O)[nH]1)Nc1ccc2c(c1)OCCO2` here?
Its Potency is “inactive”.

Which Potency does the source give for `CCOC(=O)C1CCCN(S(=O)(=O)c2cc(-c3cc(C)no3)ccc2OC)C1` (configuration not stated) here?
Its Potency is “inactive”.

How did the Potency turn out when `Cc1cc(OCC(=O)NCC2(N(C)C)CCCCC2)cc(C)c1Cl` was run?
The Potency was “inactive”.

`CC(=O)Nc1ccccc1NC(=O)c1cc(C)cc(C)c1` was tested. Which Potency did it give?
The Potency was 11.2 µM (active).

`CCOc1ccccc1NC(=O)CSc1ncc(S(=O)(=O)c2ccc(C(C)(C)C)cc2)c(=O)[nH]1` was tested. Which Potency did it give?
Its Potency is “inactive”.

For `C#CCNc1ccc(C(=O)OCC)cc1`, which Potency is on record?
Its Potency is “inactive”.

`Cc1ccccc1NC(=O)c1cc(S(=O)(=O)Nc2cccc(C(=O)O)c2)ccc1Cl` was tested. Which Potency did it give?
Its Potency is “inactive”.

How did the Potency turn out when `COc1ccc(OCC(=O)Nc2cccc(C(=O)OCc3cc(=O)n4nc(C)sc4n3)c2)cc1` was run?
Its Potency is “inactive”.

For `Cc1ccc(CNC(=O)C2(C(F)(F)F)C/C(=C\Cc3ccccc3)CCCO2)o1` (configuration not stated), which Potency is on record?
The Potency was “inactive”.

With `COc1ccc(OC)c(-c2noc(N3CCN(c4cc(Cl)ccc4C)CC3)n2)c1` as the compound, how does the Potency read?
The Potency was “inactive”.

How did the Potency turn out when `O=C(CCc1cn(Cc2ccc(F)cc2)c2ccccc12)NC1CCCCC1` was run?
The Potency was “inactive”.

`COC(=O)c1ccc(NC(=O)c2cc(S(=O)(=O)N3CCC(C)CC3)cn2C)cc1` was tested. Which Potency did it give?
Its Potency is “inactive”.

For `CN(C(=O)CN(CCO)CC(=O)N(C)C(C)(C)Cc1ccccc1)C(C)(C)Cc1ccccc1`, which Potency is on record?
Its Potency is “inactive”.

With `O=C(C1=C(O)C(=O)N(Cc2ccccc2)C1c1cccnc1)c1ccco1` (configuration not stated) as the compound, how does the Potency read?
The Potency was “inactive”.

Which Potency does the source give for `S=c1[nH]nc(-c2cccs2)n1/N=C/c1cccs1` here?
The Potency was 10 µM (active).

Which Potency does the source give for `COc1cc(OC)c(NC(=O)Cc2ccc(-n3c(C)nc4cccnc43)cc2)cc1Cl` here?
Its Potency is “inactive”.

Which Potency does the source give for `CCS(=O)(=O)N1CCC(n2c(C)nc3cccnc32)CC1` here?
Its Potency is “inactive”.

How did the Potency turn out when `COc1ccc(N2CCN(C(=O)c3cccs3)CC2)cc1` was run?
Its Potency is “inactive”.

`CCOC(=O)c1ccccc1CN1C(=O)c2ccccc2S1(=O)=O` was tested. Which Potency did it give?
The Potency was “inactive”.

With `O=C1CN(Cc2ccccc2)S(=O)(=O)c2ccccc21` as the compound, how does the Potency read?
The Potency was 79.4 µM (active).

`CCCCNC(=O)c1ccc2c(c1)NC(=O)C(C(C)C)N2` (configuration not stated) was tested. Which Potency did it give?
Its Potency is “inactive”.

How did the Potency turn out when `COc1cc(OC)c(OC)cc1/C=C/c1nc2cc3ccccc3cc2c(=O)n1-c1ccc(F)c(Cl)c1` was run?
The Potency was “inactive”.

How did the Potency turn out when `Cn1c(COc2ccc(Cl)cc2)nc2ccccc2c1=O` was run?
Its Potency is 28.2 µM (active).

With `COc1ccc(C2CC(=O)Oc3ccc(C(C)(C)C)cc32)cc1` (configuration not stated) as the compound, how does the Potency read?
The Potency was “inactive”.

For `CCOc1ccc(N(Cc2ccccc2)C(=O)c2nc(S(C)(=O)=O)ncc2Cl)cc1`, which Potency is on record?
Its Potency is “inactive”.

How did the Potency turn out when `CCOc1ccc(CNC(=O)c2cc(=O)[nH]c3ccc(S(=O)(=O)N4CCCCC4)cc23)cc1` was run?
The Potency was “inactive”.

For `C/C(=N/NC(=O)C1COc2ccccc2O1)c1ccco1` (configuration not stated), which Potency is on record?
The Potency was “inactive”.

Which Potency does the source give for `O=C(Nn1cc(C(=O)N2CCN(c3ccccc3F)CC2)c2ccccc2c1=O)c1cnccn1` here?
Its Potency is 25.1 µM (active).

How did the Potency turn out when `COc1cccc(N2CCN(S(=O)(=O)c3cc(Br)cc4c3N(C(=O)C3CC3)CC4)CC2)c1` was run?
The Potency was “inactive”.

How did the Potency turn out when `COc1cccc(CNC(=O)c2ccc3c(c2)sc2nc(-c4cccc(OC)c4)cn23)c1` was run?
The Potency was “inactive”.

`CCOc1ccc(CCNC(=O)c2cc3c(=O)n(C)c4ccccc4c3n2C)cc1` was tested. Which Potency did it give?
The Potency was “inactive”.

Which Potency does the source give for `CC(=O)N1c2ccc(S(=O)(=O)N(C)CC(=O)N(C)Cc3ccccc3)cc2CC1C` (configuration not stated) here?
The Potency was “inactive”.

With `O=[N+]([O-])c1ccc(Oc2ccc(F)cc2Br)c2ccncc12` as the compound, how does the Potency read?
Its Potency is 44.7 µM (active).

`COC(=O)c1cc(NC(=O)CCS(=O)(=O)c2cc(Br)cc3c2N(C(=O)C2CC2)CC3)cc(C(=O)OC)c1` was tested. Which Potency did it give?
Its Potency is “inactive”.

Which Potency does the source give for `Cc1cnc(NC(=O)Cn2cnc3c2c(=O)n(C)c(=O)n3C)s1` here?
The Potency was “inactive”.

For `CC1Cc2cc(S(=O)(=O)CCC(=O)Nc3ccc(F)c(Cl)c3)ccc2N1C(=O)C1CC1` (configuration not stated), which Potency is on record?
The Potency was “inactive”.

How did the Potency turn out when `Cc1cc(-c2n[nH]c(=S)n2/N=C/C(Br)=C/c2ccccc2)n[nH]1` was run?
The Potency was 56.2 µM (active).

For `COc1cc(C(=O)NCCc2csc3nc(-c4ccccc4C)nn23)cc(OC)c1OC`, which Potency is on record?
The Potency was “inactive”.

For `COc1ccc(NC(=O)CSc2nncc(=O)n2N)cc1OC`, which Potency is on record?
Its Potency is “inactive”.

With `CC1=C/C(=N\OS(=O)(=O)c2ccccc2)C=CC1=O` as the compound, how does the Potency read?
The Potency was 22.4 µM (active).

How did the Potency turn out when `COc1cc(C(=O)CCc2ccc3c(c2)OCO3)cc(OC)c1OC` was run?
Its Potency is “inactive”.

Which Potency does the source give for `O=C(CSc1nc(=O)n(Cc2cccnc2)c2c1CCC2)Nc1ccc(F)cc1F` here?
Its Potency is “inactive”.

With `O=C(O)c1cscn1` as the compound, how does the Potency read?
The Potency was 4.47 µM (active).

With `O=C(CSc1nnc(-c2ccncc2)n1-c1ccccc1)Nc1ccc(Cl)c(Cl)c1` as the compound, how does the Potency read?
The Potency was “inactive”.

With `O=C(CC(c1cccs1)N1Cc2ccccc2C1=O)Nc1ccc(F)cc1F` (configuration not stated) as the compound, how does the Potency read?
The Potency was “inactive”.

`CC1=C(C(=O)OCC2CCCCC2)C(c2c(F)cccc2Cl)CC(=O)N1` (configuration not stated) was tested. Which Potency did it give?
The Potency was “inactive”.

Which Potency does the source give for `COc1ccccc1-n1cn[nH]c1=S` here?
The Potency was 25.1 µM (active).

Which Potency does the source give for `Nn1c(SCC(=O)Nc2nccs2)nnc1-c1ccco1` here?
Its Potency is “inactive”.

How did the Potency turn out when `COc1cc(OC)cc(-c2c(-c3cccs3)c3cc(-c4ccc(OC)nc4)ccc3n2C)c1` was run?
The Potency was “inactive”.

Which Potency does the source give for `COc1ccc(CNC(=O)c2ccc3c(O)c(S(=O)(=O)c4ccccc4)c(=O)[nH]c3c2)cc1` here?
Its Potency is “inactive”.

For `C[n+]1ccccc1C1CCCC/C1=N\Nc1ccc([N+](=O)[O-])cc1[N+](=O)[O-]` (configuration not stated), which Potency is on record?
The Potency was “inactive”.

How did the Potency turn out when `Cc1[nH]c2ccccc2c1C(c1ccccc1)c1cccs1` (configuration not stated) was run?
Its Potency is “inactive”.

Which Potency does the source give for `COc1ccc(N=Nc2c(-c3ccc(OC)cc3)[nH]oc2=O)cc1` here?
The Potency was “inactive”.

Which Potency does the source give for `C/C(=N/NC(=O)c1ccn(C)n1)c1ccncc1` here?
The Potency was “inactive”.

With `CC1CCCC(NC(=O)CSc2nccn2C)C1C` (configuration not stated) as the compound, how does the Potency read?
The Potency was “inactive”.
